Experimental data published in the supplement of paper PMC12340641.
Where a name gives a salt, the structure may show the parent alone. ± gives the standard deviation of the averaged measurements.

How the values were obtained:
[1] = molecular target: IKZF1 (dCK*-IKZF1 fusion in HEK293FT) (UniProt Q13422); assay: inhibition of IKZF1 HTRF signal (DMSO = 0%, pomalidomide 10 uM = 100%); higher = lower IKZF1 protein level; conditions: compound concentration: 5 uM, overnight (~20 h)
In short: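 Compound was tested at 5 μM in single wells on HEK293FT cells (2000/well, 384-well) stably carrying an IKZF1 fusion, overnight at 37 °C. Total IKZF1 was measured in lysates with a commercial HTRF antibody kit as the background-subtracted 665/620 nm time-resolved FRET ratio. The reported figure is percent inhibition of IKZF1 signal, scaled per plate between vehicle and a reference degrader. The vehicle anchor was 0% and the degrader anchor 100%.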

HEK293FT dCK*-only = assay: relative growth in counter assay (no AraC = 100%, AraC + DMSO = 0%); higher = more growth rescue independent of IKZF1; conditions: compound concentration: 5 uM; AraC concentration: 0.3 uM; overnight pretreatment + 4 days AraC
In short: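 For this counter assay, relative growth was normalised on each plate to two kinds of reference wells. HEK293FT cells expressing only an engineered kinase construct (300/well, 384-well) were treated with 5 μM compound 2 h after seeding, then after overnight at 37 °C with a nucleoside suicide substrate at 0.3 μM plus medium for 4 days. On day 5, Hoechst 33342-stained nuclei were counted by imaging, taking wells without suicide substrate as 100% and substrate plus vehicle as 0%.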

HEK293FT dCK*-IKZF1 = assay: relative growth recovery (pomalidomide 10 uM = 100%, DMSO = 0%); higher = more growth rescue (IKZF1 fusion degradation); conditions: compound concentration: 5 uM; AraC concentration: 0.3 uM; overnight pretreatment + 4 days AraC
In short: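 On day 5, whole-well imaging was used to count Hoechst 33342-stained nuclei of HEK293FT cells stably carrying a deoxycytidine kinase–IKZF1 fusion. These cells had received 5 μM compound 2 h after seeding, followed after overnight at 37 °C by a nucleoside suicide substrate at 0.3 μM plus medium for 4 days. Growth recovery was normalised on each plate against a reference degrader and vehicle, which defined 100% and 0%, and values are duplicate means from separate days.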

Sequence of IKZF1 (dCK*-IKZF1 fusion in HEK293FT) (Q13422 whole entry, looked up, the tested form may be a part): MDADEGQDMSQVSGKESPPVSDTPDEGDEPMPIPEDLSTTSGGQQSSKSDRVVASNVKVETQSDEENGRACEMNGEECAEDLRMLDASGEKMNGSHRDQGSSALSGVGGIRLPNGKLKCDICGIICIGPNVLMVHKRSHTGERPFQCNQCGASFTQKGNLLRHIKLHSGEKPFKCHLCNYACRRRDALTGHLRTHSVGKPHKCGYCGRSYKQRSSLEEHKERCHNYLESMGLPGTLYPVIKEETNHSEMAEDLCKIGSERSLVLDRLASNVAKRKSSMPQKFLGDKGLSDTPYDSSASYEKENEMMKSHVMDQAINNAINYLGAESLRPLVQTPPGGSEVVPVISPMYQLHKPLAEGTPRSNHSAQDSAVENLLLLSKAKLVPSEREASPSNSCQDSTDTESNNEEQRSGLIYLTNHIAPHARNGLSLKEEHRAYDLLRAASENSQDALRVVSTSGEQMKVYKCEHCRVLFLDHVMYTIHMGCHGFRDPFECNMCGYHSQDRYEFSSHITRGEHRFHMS

SMILES | inhibition of IKZF1 HTRF signal [1] [%] | relative growth in counter assay (HEK293FT dCK*-only) [%] | relative growth recovery (HEK293FT dCK*-IKZF1) [%]
CC[C@]1(O)C[C@H]2CN(CCc3c([nH]c4ccccc34)[C@@](C(=O)OC)(c3cc4c(cc3OC)N(C=O)[C@H]3[C@@](O)(C(=O)OC)[C@H](OC(C)=O)[C@]5(CC)C=CCN6CC[C@]43[C@@H]65)C2)C1 [Vincristine Sulfate] | 33.3 | -33.5 | -12.2
Nc1c2ccccc2nc2ccccc12 | 58.6 | -34.8 | -14
CCN(CC)CCCC(C)Nc1c2ccc(Cl)cc2nc2ccc(OC)cc12 (configuration not stated) | 57.3 | -34.1 | -13.4
COc1cc([C@@H]2c3cc4c(cc3[C@@H](O[C@@H]3O[C@@H]5CO[C@@H](C)O[C@H]5[C@H](O)[C@H]3O)[C@H]3COC(=O)[C@H]23)OCO4)cc(OC)c1OP(=O)(O)O [Etoposide phosphate] | -12.6 | -33.9 | -13
O=C1NC(=O)/C(=C/c2ccc(-c3ccc(F)cc3O)o2)S1 | -15.8 | -7.95 | -0.795
CC(C)(C)c1cc(O)c(C(C)(C)C)cc1O | -31.7 | -0.82 | -0.575
CCOc1ccc2nc3cc(N)ccc3c(N)c2c1 | -16.3 | -23.6 | -6.36
CN1C(=O)/C(=C2/C(=O)Nc3ccccc32)c2ccccc21 [Meisoindigo] | -22.1 | -7.74 | -3.15
OC1=C(C[C@]([C@](CO)=O)(O)C[C@@H]4O[C@@]5([H])C[C@H](N)[C@H](O)[C@H](C)O5)C4=C(O)C3=C1C(C2=CC=CC(OC)=C2C3=O)=O [doxorubicin] | -9.64 | -35.2 | -13.8
COc1ccc(-c2ccc3c(N4CCOCC4)nc(N4C[C@@H](C)O[C@@H](C)C4)nc3n2)cc1CO | 14.5 | -14 | -6.47
COc1ccccc1Oc1c(NS(=O)(=O)c2ccc(C)cn2)nc(-c2ccncc2)nc1OC [Avosentan] | -39.7 | -4.67 | -1.19
C[n+]1c2cc(N)ccc2cc2ccc(N)cc21 | 69.3 | -34.9 | -15
COc1cccc2c1C(=O)c1c(O)c3c(c(O)c1C2=O)C[C@@](O)(/C(CO)=N/NC(=O)CCCCCN1C(=O)C=CC1=O)C[C@@H]3O[C@H]1C[C@H](N)[C@H](O)[C@H](C)O1 [Aldoxorubicin] | -9 | -35.5 | -14
CN1CCN(Cc2ccc(-c3cnc4[nH]cc(-c5ccc6[nH]ccc6c5)c4c3)cc2)CC1 | -32.6 | -34.1 | -11.6
Clc1ccc(COC(Cn2ccnc2)c2ccc(Cl)cc2Cl)c(Cl)c1 (configuration not stated) [Miconazole] | 20.3 | 1.72 | 3.22
C=C1C(=O)O[C@@H]2C=C(C)CCC=C(C)CC[C@@H]12 [costunolide] | -26.8 | -18.2 | -0.955
COC1CCN(c2cccc(-c3cc(NC(C)=O)nc(-n4nc(C)cc4C)n3)n2)CC1 | -25.1 | 7.56 | -1.86
COc1ccc(NS(=O)(=O)c2ccc(N=Nc3ccc(O)c(C(=O)O)c3)cc2)nn1 [salazodine] | -2.92 | 6.32 | -2.83
CCCCCCCCN=c1ccn(CCCCCCCCCCn2ccc(=NCCCCCCCC)cc2)cc1 [Octenidine Dihydrochloride] | 64.7 | -35.3 | -14.7
OCCN1CCN(CCCN2c3ccccc3Sc3ccc(Cl)cc32)CC1 [Perphenazine] | 0.695 ± 0.86 | 7.41 ± 5.6 | 2.98 ± 1
COc1ccc(NS(=O)(=O)c2ccc(N)cc2)nn1 | -33.3 | -4.98 | -1.8
O=C(O)c1cc([N+](=O)[O-])ccc1NCCCc1ccccc1 | -22.5 | -2.81 | -1.86
Nc1ncc(Cc2ccc(Br)cc2)s1 | -28.6 | -1.27 | -1.02
Cc1ccc(S(=O)(=O)NC(=O)NN2CCCCCC2)cc1 | -31.1 | 0.45 | -2.75
CC[C@]1(O)C[C@H]2CN(CCc3c([nH]c4ccccc34)[C@@](C(=O)OC)(c3cc4c(cc3OC)N(C)[C@H]3[C@@](O)(C(=O)OC)[C@H](OC(C)=O)[C@]5(CC)C=CCN6CC[C@]43[C@@H]65)C2)C1 [Vinblastine Sulfate] | -11.7 | -33.4 | -11.7
O=c1oc(-c2ccc(C(F)(F)F)cc2)nn1Cc1cc(Cl)ccc1O | 11.5 | -6.2 | -5.1
O=C(/C=C/c1ccc2ccccc2n1)c1ccncc1 | -36.5 | -35.1 | -15
COc1ncnc(NS(=O)(=O)c2ccc(N)cc2)c1OC | -56.1 | -8.08 | 0.355
Cc1cc(C)nc(NS(=O)(=O)c2ccc(NC(=S)NC(=O)COc3ccc(Br)cc3Cl)cc2)n1 | -36.5 | 0.75 | 1.03
